From PubChem BioAssay (EPA / NIEHS)
“And” between values parts separate entries of the source, which are not always exact repeats. Identical values can stand only once. Results filed as inconclusive are left out. A structure can be active in one record and inactive in another. The source made the active and inactive calls. The calls were made as follows: active = hit-call score of the fitted dose curve at least 0.9, where 1 is the maximum; inconclusive = response in the unintended direction; inactive = score below 0.9.

What follows are compounds tested against Retinoic acid receptor RXR-alpha (Homo sapiens) (UniProt P19793) (assay: OT_NURR1_NURR1RXRa_1440: Odyssey Thera (OT) 24-hour HEK293T Protein Complementation Assay for Nurr1/retinoid X receptor (RXR) (AID 2283386)).
Chain of Retinoic acid receptor RXR-alpha (Homo sapiens) (P19793 whole entry, looked up, the tested form may be a part): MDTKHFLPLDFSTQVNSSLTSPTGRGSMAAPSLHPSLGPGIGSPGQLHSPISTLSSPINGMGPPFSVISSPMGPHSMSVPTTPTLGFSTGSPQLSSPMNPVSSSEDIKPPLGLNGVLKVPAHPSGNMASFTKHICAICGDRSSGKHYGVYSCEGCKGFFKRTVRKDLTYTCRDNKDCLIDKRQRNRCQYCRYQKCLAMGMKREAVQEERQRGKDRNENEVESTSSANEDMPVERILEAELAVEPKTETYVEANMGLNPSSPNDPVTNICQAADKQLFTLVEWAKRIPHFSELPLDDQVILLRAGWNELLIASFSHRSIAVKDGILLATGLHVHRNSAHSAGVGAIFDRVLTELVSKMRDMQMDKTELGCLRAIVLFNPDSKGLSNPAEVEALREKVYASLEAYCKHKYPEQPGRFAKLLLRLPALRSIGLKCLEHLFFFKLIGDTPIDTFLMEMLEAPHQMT
Experimental: OT_NURR1_NURR1RXRa_1440 is a cell-based assay that uses HEK293T, a human kidney cell line, with measurements taken at 24 hours after chemical dosing in a 384-well plate.OT_NURR1_NURR1RXRa_1440 is one of one assay component(s) measured or calculated from the OT_NURR1_NURR1RXRa_1440 assay. It is designed to make measurements of protein fragment complementation, a form of binding reporter, as detected with fluorescence intensity signals by Protein-fragment Complementation technology.Data from the assay component OT_NURR1_NURR1RXRa_1440 was analyzed into 1 assay endpoint. This assay endpoint, OT_NURR1_NURR1RXRa_1440, was analyzed in the positive analysis fitting direction relative to DMSO as the negative control and baseline of activity. Using a type of binding reporter, measures of receptor for gain-of-signal activity can be used to understand the binding at the pathway-level as they relate to the gene RXRA. Furthermore, this assay endpoint can be referred to as a primary readout, because the performed assay has only produced 1 assay endpoint. To generalize the intended target to other relatable targets, this assay endpoint is annotated to the nuclear receptor intended target family, where the subfamily is non-steroidal.
Protein-fragment complementation assay, or PCA, is a method for the identification and quantification of protein-protein interactions. In the PCA, the proteins of interest ("bait" and "prey") are each covalently linked to fragments of a third protein (e.g. DHFR, which acts as a "reporter"). Interaction between the bait and the prey proteins brings the fragments of the reporter protein in close proximity to allow them to form a functional reporter protein whose activity can be measured.

SMILES	outcome	AC50
CC(=O)c1ccc2ccccc2c1	inactive	–
CC1COC(=O)O1 (stereo not given)	inactive	–
C=C(C)C(N)=O	inactive	–
CCCCCCCCCO	inactive	–
COC(=O)c1cccc(C(=O)OC)c1	inactive	–
NCCN1CCNCC1	inactive	–
CCCCCCCCCCCCN1CCOCC1	–	80.4 µM (active)
CCCCN(CCCC)CCCCCCN(CCCC)CCCC	inactive	–
CCC(=O)OC(C)(C)C1CC=C(C)CC1 (stereo not given)	inactive	–
COc1ccc2[nH]cc(CCNC(C)=O)c2c1	inactive	–
C[C@]12CC[C@@H]3c4ccc(O)cc4CC[C@H]3[C@@H]1CC[C@@H]2O	inactive	–
O=C(O)CS	inactive	–
CC1=CCC(C(C)(C)O)CC1 (stereo not given)	inactive	–
CCCCCCC(C)O (stereo not given)	inactive	–
CCCCCCOc1ccc(O)cc1	inactive	–
CCO[Si](CC)(OCC)OCC	inactive	–
CC12CCC(C1)C(C)(C)C2O (stereo not given)	inactive	–
CN(C)C(=O)Nc1ccccc1	inactive	–
CCCCCCCCCCO[C@@H]1O[C@H](CO)[C@@H](O)[C@H](O)[C@H]1O	inactive	–
C=CC(C)CCCC(C)(C)O (stereo not given)	inactive	–

SMILES	outcome	AC50
CCCCC(CC)COCCO (stereo not given)	inactive	–
CC(C)N(c1ccccc1)C(C)C	inactive	–
CCCCCCCC(=O)N(C)C	inactive	–
CC(O)CN (stereo not given)	inactive	–
CCC(C)(C)C1CCC(=O)CC1	inactive	–
O=C(O)C1=NN(c2ccc(S(=O)(=O)O)cc2)C(=O)C1	inactive	–
CCCCCC1CCC(=O)O1 (stereo not given)	inactive	–
CC(=O)OC/C=C(C)/C=C/C=C(C)/C=C/C1=C(C)CCCC1(C)C	inactive	–
CC(C)C(=O)c1ccccc1	inactive	–
C=CCCCCCCCCC(=O)OCC	inactive	–
CC(=O)C1=C(C)[C@@H]2C[C@@]3(C1)[C@H](C)CC[C@H]3C2(C)C	–	90 µM (active)
CCCO	inactive	–
C=CC(O)CCCCC (stereo not given)	inactive	–
CC/C(=C(\c1ccccc1)c1ccc(OCCN(C)C)cc1)c1ccccc1	–	10.4 µM (active) and 11.5 µM (active)
CC1=CCC(C(C)C)=CC1	inactive	–
CCCC[N+](C)(CCCC)CCCC	inactive	–
CCCCCCCCCCCCS	–	93.7 µM (active)
CC(C)(C)c1cccc(O)c1	inactive	–
O=C(c1ccc(OCCN2CCCCC2)cc1)c1c(-c2ccc(O)cc2)sc2cc(O)ccc12	inactive	11.9 µM (active) and 11.8 µM (active)
